# In PMC5540273 (PLoS ONE, 2017):
# Tests used:
# Conditions in all cases: concentration: 1 μM, replicates: in singlicate; n = 1
# [1] = tested on: CAMK2D
# [2] = tested on: CAMK2G
# [3] = tested on: CAMK4
# [4] = tested on: CAMKK1
# [5] = tested on: CAMKK2
# [6] = tested on: CASK
# [7] = tested on: T1, CDC2L1
# T1 construct: gene CDK11B
# [8] = tested on: CDC2L2
# [9] = tested on: T2, CDC2L5
# T2 construct: gene CDK13
# [10] = tested on: T3, CDK11
# T3 construct: gene CDK19
# [11] = tested on: CDK2
# [12] = tested on: CDK3
# [13] = tested on: CDK4-cyclinD1
# [14] = tested on: CDK4-cyclinD3
# [15] = tested on: CDK4
# [16] = tested on: CDK5
# [17] = tested on: CDK7
# [18] = tested on: CDK8
# [19] = tested on: CDK9
# [20] = tested on: CDKL1
# 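Also: KINOMEscan kinase panel screen.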
SMILES,%Inh [1],%Inh [2],%Inh [3],%Inh [4],%Inh [5],%Inh [6],%Inh [7],%Inh [8],%Inh [9],%Inh [10],%Inh [11],%Inh [12],%Inh [13],%Inh [14],%Inh [15],%Inh [16],%Inh [17],%Inh [18],%Inh [19],%Inh [20]
FC(F)(F)c1cc(Nc2nccc(-c3c(-c4ccc(Cl)cc4)nn4ncccc34)n2)ccc1Cl [GW829351],0%,0%,0%,2%,0%,11%,0%,0%,0%,0%,0%,34%,0%,0%,0%,0%,0%,58%,0%,0%
COc1ccc(NC(=O)Nc2ccc(C)c(-c3ccc(C(=O)Nc4ccncc4)cc3)c2)cc1 [GSK1398475],0%,22%,0%,3%,20%,0%,0%,34%,0%,4%,0%,0%,0%,9%,7%,0%,0%,40%,0%,1%
Cl.c1ccc(Cn2ccc3cc(Nc4ncnc5ccccc45)ccc32)cc1 [GW275568],24%,27%,0%,16%,29%,17%,23%,28%,0%,19%,1%,16%,0%,16%,31%,0%,13%,5%,27%,18%
FC(F)(F)c1ccc(-c2nn3ncccc3c2-c2ccnc(Nc3cccc(C(F)(F)F)c3)n2)cc1 [GW828205],0%,0%,17%,6%,0%,0%,0%,3%,0%,0%,1%,0%,2%,0%,0%,0%,0%,32%,0%,55%
CC(=O)Nc1n[nH]c2ncc(-c3ccccc3)cc12 [SB-548492],0%,17%,0%,0%,4%,0%,0%,14%,21%,0%,8%,12%,0%,1%,25%,11%,17%,0%,0%,30%
COC(=O)c1cccc(NC(=O)NCCNc2ccnc(Nc3ccc(F)cc3)n2)c1 [GSK1379883],0%,17%,0%,11%,6%,0%,0%,20%,0%,16%,0%,2%,0%,0%,34%,0%,0%,8%,0%,3%
CC(C)(C)OC(=O)NC1CCCN(c2cc(-c3ccc4c(N)n[nH]c4c3)nc(N)n2)C1 (centres unmarked) [GSK2286096],16%,18%,0%,0%,32%,2%,8%,0%,0%,38%,0%,0%,0%,0%,0%,0%,0%,0%,2%,0%
